For 40 sequences, binding signal results are on record in article PMC12820563, “FoxP3 forms a head-to-head dimer in vivo and stabilizes its multimerization on adjacent microsatellites”.

The full ranking holds about 16,000 sequences; the median of “rpm ratio (pull-down/input)” is about 0.5, and the highest 2% start at about 5.5. Many of the other results were omitted from the sample, so the highest values are more common in it than they were.

For the test, the target named is T1, MBP-FoxP3dN (Mus musculus, UniProt Q99JB6 188-423).
T1 sequence: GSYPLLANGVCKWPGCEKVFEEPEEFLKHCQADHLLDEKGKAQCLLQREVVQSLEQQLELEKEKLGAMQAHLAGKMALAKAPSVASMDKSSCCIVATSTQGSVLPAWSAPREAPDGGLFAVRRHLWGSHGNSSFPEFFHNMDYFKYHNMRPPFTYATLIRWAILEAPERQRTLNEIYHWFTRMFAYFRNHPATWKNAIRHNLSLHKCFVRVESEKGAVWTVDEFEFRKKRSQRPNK
In words: PD-seq (MBP pull-down with sequencing); 20 mM Tris-HCl pH 7.5, 100 mM NaCl, 1.5 mM MgCl2, 0.4 uM protein, 0.1 uM dsDNA library, 30 min, room temperature, amylose pull-down; high values mean tight binding. The settings on record: protein: recombinant; tags: His6-MBP; chain copies: 2; dsDNA, one strand shown. A digest of the protocol:
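In Tris pH 7.5 buffer with NaCl and MgCl2, 0.4 µM His6-MBP-tagged mouse FoxP3 or FoxP1 fragment lacking the N-terminus, from E. coli, met 0.1 µM Klenow-filled double-stranded degenerate DNA library for 30 min at room temperature. Three washes on amylose resin followed capture of the complexes, then proteinase K release of DNA, PCR barcoding and Illumina sequencing. Binding is taken as pooled-replicate reads-per-million enrichment of pull-down relative to input.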
For the sequence “GATGATTGTTCTCCCAGCTGATGAATTTGCATATTCGAGTAAACAAATTTTCCTAATCTTTCTGTTCAAGCGCCATCTAC”, the binding signal is 2.72 RPM ratio (pull-down/input).
As for “GATGATTGTTCTCCCAGCTGATGAATTTTGCTTGTCGAGTAAACAAATTTTCCTAATCTTTCTGTTCAAGCGCCATCTAC”, the binding signal was 5.89 RPM ratio (pull-down/input).
To “GATGATTGTTCTCCCAGCTGATGAATTCCCTGCCTCGAGTAAACAAATTTTCCTAATCTTTCTGTTCAAGCGCCATCTAC” belongs 0.312 RPM ratio (pull-down/input); to “GATGATTGTTCTCCCAGCTGATGAATTTGTTGACTCGAGTAAACAAATTTTCCTAATCTTTCTGTTCAAGCGCCATCTAC”, 7.34 RPM ratio (pull-down/input); to “GATGATTGTTCTCCCAGCTGATGAATTAGTAGTATCGAGTAAACAAATTTTCCTAATCTTTCTGTTCAAGCGCCATCTAC”, 2.45 RPM ratio (pull-down/input).
To “GATGATTGTTCTCCCAGCTGATGAATTGCATTTCTCGAGTAAACAAATTTTCCTAATCTTTCTGTTCAAGCGCCATCTAC” belongs 2.75 RPM ratio (pull-down/input); to “GATGATTGTTCTCCCAGCTGATGAATTACGCATGTCGAGTAAACAAATTTTCCTAATCTTTCTGTTCAAGCGCCATCTAC”, 6.15 RPM ratio (pull-down/input); to “GATGATTGTTCTCCCAGCTGATGAATTGTAATACTCGAGTAAACAAATTTTCCTAATCTTTCTGTTCAAGCGCCATCTAC”, 0.756 RPM ratio (pull-down/input).
The figure for “GATGATTGTTCTCCCAGCTGATGAATTTTGTGTGTCGAGTAAACAAATTTTCCTAATCTTTCTGTTCAAGCGCCATCTAC” is 5.59 RPM ratio (pull-down/input); for “GATGATTGTTCTCCCAGCTGATGAATTTTATGTATCGAGTAAACAAATTTTCCTAATCTTTCTGTTCAAGCGCCATCTAC” it is 3.53 RPM ratio (pull-down/input); for “GATGATTGTTCTCCCAGCTGATGAATTACCACCCTCGAGTAAACAAATTTTCCTAATCTTTCTGTTCAAGCGCCATCTAC” it is 0.312 RPM ratio (pull-down/input).
As for “GATGATTGTTCTCCCAGCTGATGAATTCAGCAAATCGAGTAAACAAATTTTCCTAATCTTTCTGTTCAAGCGCCATCTAC”, the binding signal was 0.539 RPM ratio (pull-down/input).
Take “GATGATTGTTCTCCCAGCTGATGAATTATTTGTTTCGAGTAAACAAATTTTCCTAATCTTTCTGTTCAAGCGCCATCTAC”: the binding signal was 4.2 RPM ratio (pull-down/input).
To “GATGATTGTTCTCCCAGCTGATGAATTTTTATTGTCGAGTAAACAAATTTTCCTAATCTTTCTGTTCAAGCGCCATCTAC” belongs 0.972 RPM ratio (pull-down/input); to “GATGATTGTTCTCCCAGCTGATGAATTCCGCACTTCGAGTAAACAAATTTTCCTAATCTTTCTGTTCAAGCGCCATCTAC”, 1.22 RPM ratio (pull-down/input).
To “GATGATTGTTCTCCCAGCTGATGAATTGTGTTTTTCGAGTAAACAAATTTTCCTAATCTTTCTGTTCAAGCGCCATCTAC” belongs 6.66 RPM ratio (pull-down/input); to “GATGATTGTTCTCCCAGCTGATGAATTATTCAACTCGAGTAAACAAATTTTCCTAATCTTTCTGTTCAAGCGCCATCTAC”, 0.381 RPM ratio (pull-down/input); to “GATGATTGTTCTCCCAGCTGATGAATTTTATGTCTCGAGTAAACAAATTTTCCTAATCTTTCTGTTCAAGCGCCATCTAC”, 1.12 RPM ratio (pull-down/input).
The figure for “GATGATTGTTCTCCCAGCTGATGAATTGGTTGCATCGAGTAAACAAATTTTCCTAATCTTTCTGTTCAAGCGCCATCTAC” is 2.53 RPM ratio (pull-down/input); for “GATGATTGTTCTCCCAGCTGATGAATTCTCAGCATCGAGTAAACAAATTTTCCTAATCTTTCTGTTCAAGCGCCATCTAC” it is 0.635 RPM ratio (pull-down/input); for “GATGATTGTTCTCCCAGCTGATGAATTAGTTTACTCGAGTAAACAAATTTTCCTAATCTTTCTGTTCAAGCGCCATCTAC” it is 5.83 RPM ratio (pull-down/input).
For “GATGATTGTTCTCCCAGCTGATGAATTGCTTTCATCGAGTAAACAAATTTTCCTAATCTTTCTGTTCAAGCGCCATCTAC”, the binding signal is 1.04 RPM ratio (pull-down/input).
To “GATGATTGTTCTCCCAGCTGATGAATTGCCCCCTTCGAGTAAACAAATTTTCCTAATCTTTCTGTTCAAGCGCCATCTAC” belongs 0.413 RPM ratio (pull-down/input); to “GATGATTGTTCTCCCAGCTGATGAATTTATTGACTCGAGTAAACAAATTTTCCTAATCTTTCTGTTCAAGCGCCATCTAC”, 5.75 RPM ratio (pull-down/input).
To “GATGATTGTTCTCCCAGCTGATGAATTTGCGTCGTCGAGTAAACAAATTTTCCTAATCTTTCTGTTCAAGCGCCATCTAC” belongs 2.28 RPM ratio (pull-down/input); to “GATGATTGTTCTCCCAGCTGATGAATTCAAACATTCGAGTAAACAAATTTTCCTAATCTTTCTGTTCAAGCGCCATCTAC”, 1.12 RPM ratio (pull-down/input); to “GATGATTGTTCTCCCAGCTGATGAATTAGTTTTTTCGAGTAAACAAATTTTCCTAATCTTTCTGTTCAAGCGCCATCTAC”, 3.9 RPM ratio (pull-down/input).
“GATGATTGTTCTCCCAGCTGATGAATTTGTCATCTCGAGTAAACAAATTTTCCTAATCTTTCTGTTCAAGCGCCATCTAC”: the binding signal was 6.03 RPM ratio (pull-down/input).
To “GATGATTGTTCTCCCAGCTGATGAATTTGTTGTCTCGAGTAAACAAATTTTCCTAATCTTTCTGTTCAAGCGCCATCTAC” belongs 7.77 RPM ratio (pull-down/input); to “GATGATTGTTCTCCCAGCTGATGAATTTCGTGCATCGAGTAAACAAATTTTCCTAATCTTTCTGTTCAAGCGCCATCTAC”, 1.22 RPM ratio (pull-down/input); to “GATGATTGTTCTCCCAGCTGATGAATTCCGATTGTCGAGTAAACAAATTTTCCTAATCTTTCTGTTCAAGCGCCATCTAC”, 1.93 RPM ratio (pull-down/input).
The figure for “GATGATTGTTCTCCCAGCTGATGAATTCCGATCATCGAGTAAACAAATTTTCCTAATCTTTCTGTTCAAGCGCCATCTAC” is 0.404 RPM ratio (pull-down/input); for “GATGATTGTTCTCCCAGCTGATGAATTCTTCGACTCGAGTAAACAAATTTTCCTAATCTTTCTGTTCAAGCGCCATCTAC” it is 0.239 RPM ratio (pull-down/input).
To “GATGATTGTTCTCCCAGCTGATGAATTATTCCTATCGAGTAAACAAATTTTCCTAATCTTTCTGTTCAAGCGCCATCTAC” belongs 0.365 RPM ratio (pull-down/input); to “GATGATTGTTCTCCCAGCTGATGAATTGATTTATTCGAGTAAACAAATTTTCCTAATCTTTCTGTTCAAGCGCCATCTAC”, 2.58 RPM ratio (pull-down/input); to “GATGATTGTTCTCCCAGCTGATGAATTGTTAGGCTCGAGTAAACAAATTTTCCTAATCTTTCTGTTCAAGCGCCATCTAC”, 0.88 RPM ratio (pull-down/input).
As to “GATGATTGTTCTCCCAGCTGATGAATTGATGTGTTCGAGTAAACAAATTTTCCTAATCTTTCTGTTCAAGCGCCATCTAC”, the binding signal was 1.66 RPM ratio (pull-down/input).
To “GATGATTGTTCTCCCAGCTGATGAATTAGCCTCCTCGAGTAAACAAATTTTCCTAATCTTTCTGTTCAAGCGCCATCTAC” belongs 1.57 RPM ratio (pull-down/input); to “GATGATTGTTCTCCCAGCTGATGAATTACCAGGGTCGAGTAAACAAATTTTCCTAATCTTTCTGTTCAAGCGCCATCTAC”, 0.252 RPM ratio (pull-down/input); to “GATGATTGTTCTCCCAGCTGATGAATTATACTTCTCGAGTAAACAAATTTTCCTAATCTTTCTGTTCAAGCGCCATCTAC”, 0.492 RPM ratio (pull-down/input).
